According to PubChem BioAssay (EPA / NIEHS):
“And” between values parts separate entries of the source, which are not always exact repeats. Identical values can stand only once. Some structures have more than one record in an assay (separate samples or runs), and their calls can disagree. The source made the active and inactive calls. Rule for the calls: active = hit-call score of the fitted dose curve at least 0.9, where 1 is the maximum; inactive = score below 0.9.

These compounds were tested on Monokine induced gamma interferon (MIG), CXCL9 (gene 4283) (assay: BSK_3C_MIG: BioMAP Diversity Plus: 3C Assay for Monokine induced gamma interferon (MIG) Biomarker Activity (AID 2283021;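 for AC50: MIG protein level measured by immunoassay in the treated endothelial cultures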)). Conditions: primary human endothelial cells (HUVEC); actives raise or lower the signal.
Experimental: BSK_3C is a cell-based, multiplexed-readout assay that uses umbilical vein endothelium, a human vascular primary cell, with measurements taken at 24 hours after chemical dosing in a 96-well plate.BSK_3C_MIG is an assay component measured in the BSK_3C assay. It measures MIG antibody related to regulation of gene expression using ELISA technology.Data from the assay component BSK_3C_MIG was analyzed into 1 assay endpoint. This assay endpoint, BSK_3C_MIG, was analyzed with bidirectional fitting relative to DMSO as the negative control and baseline of activity. Using a type of binding reporter, gain or loss-of-signal activity can be used to understand changes in the signaling as they relate to the gene CXCL9. Furthermore, this assay endpoint can be referred to as a primary readout, because this assay has produced multiple assay endpoints where this one serves a signaling function. To generalize the intended target to other relatable targets, this assay endpoint is annotated to the cytokine intended target family, where the subfamily is chemotactic factor.
The levels of cell surface (or secreted, indicated by the prefix "s") biomarker endpoints were measured by ELISA. Overt cytotoxicity to cells in confluent adherent cultures (all systems other than the BT system) was assessed by measuring total protein levels using sulforhodamine B (SRB) staining in parallel cultures at the time of biomarker measurements, indicated as SRB endpoints. For proliferation assays for adherent cell types, individual cell types are cultured at sub-confluence and relative cell numbers quantified by SRB staining at time points optimized for each system (48 h: 3C and CASM3C systems; 72 h: BT and HDF3CGF systems; 96 h: SAg system). SRB was performed by staining cells with 0.1% SRB after fixation with 10% TCA and reading wells at 560 nm.Viability and proliferation of PBMC (T cells) was quantified by Alamar Blue reduction for the SAg and BT systems. For PBMC viability (referred to as PBMC Cytotoxicity within the assay endpoint names), cells were plated (75,000/well in a 96-well plate) and then chemical samples added for 1 h before addition of activators, SEB and TSST-1 (20 ng/mL final concentration each). Cells were incubated for 90 h. Then, Alamar Blue (20 uL/well) (Invitrogen, Cat DAL1100) was added for 6 h, and the plates were read with a fluorescence microplate reader at 546/580 nm (excitation/emission). For PBMC proliferation, cells were plated and activated as above but incubated for only 16 h prior to addition of Alamar Blue. Plates were read after 6 h.

| SMILES | AC50 | outcome |
| --- | --- | --- |
| CC/C(=C(\c1ccccc1)c1ccc(OCCN(C)C)cc1)c1ccccc1 | 10.4 µM (active) and 9.73 µM (active) | – |
| CC(=O)OC(C)(C)C1CC=C(C)CC1 (stereo not given) | – | inactive |
| C=C(C)C(=O)OCCC(F)(F)C(F)(F)C(F)(F)C(F)(F)C(F)(F)C(F)(F)C(F)(F)C(F)(F)F | – | inactive |
| O=C(O)C(F)(F)C(F)(F)C(F)(F)C(F)(F)C(F)(F)C(F)(F)C(F)(F)C(F)F | – | inactive |
| CCCCCCCCCC(=O)OCC | – | inactive |
| OCC(F)(OC(F)(F)C(F)(OC(F)(F)C(F)(F)C(F)(F)F)C(F)(F)F)C(F)(F)F (stereo not given) | 3.71 µM (active) | inactive |
| C=CC(=O)OCC(CO)(COC(=O)C=C)COC(=O)C=C | 0.602 µM (active) | – |
| CCC(=O)OCC=Cc1ccccc1 | – | inactive |
| CC(=O)CCC=C(C)CCC=C(C)C | – | inactive |
| CCOC(=O)C=Cc1ccccc1 | – | inactive |
| O=S(=O)(O)C(F)(F)C(F)(F)OC(F)(F)C(F)(F)F | – | inactive |
| CCCCCCCC1CCCC1=O (stereo not given) | – | inactive |
| Nc1ccc(N)c([N+](=O)[O-])c1 | – | inactive |
| c1ccc(OCCOc2ccccc2)cc1 | – | inactive |
| CC1=CC(C)C(C=O)C(C)C1 (stereo not given) (tested in a mixture with another compound) | – | inactive |
| O=C(c1ccc(OCCN2CCCCC2)cc1)c1c(-c2ccc(O)cc2)sc2cc(O)ccc12 | 36.1 µM (active) | – |
| C=C(F)C(=O)OC(C(F)(F)F)C(F)(F)F | – | inactive |
| C=C(C)C(N)=O | – | inactive |
| OCCN1CCOCC1 | – | inactive |
| O=S1(=O)CC(Cl)(Cl)C(Cl)(Cl)C1 | 1.34 µM (active) | – |

| SMILES | AC50 | outcome |
| --- | --- | --- |
| CCCCCCCCCCCCS | – | inactive |
| CCCCOCCOCCO | – | inactive |
| c1ccc2c(c1)-c1ccc3ccc4cccc5cc-2c1c3c45 | – | inactive |
| CC(C)CCCC(C)(C)O | – | inactive |
| CC(C)(CO)CO | – | inactive |
| CC(C)Cc1ccc(C(C)C(=O)O)cc1 (stereo not given) | – | inactive |
| CCn1cc(C(=O)O)c(=O)c2ccc(C)nc21 | – | inactive |
| COc1ccccc1NC(=O)CC(C)=O | – | inactive |
| CC(=O)c1ccc(C)cc1 | – | inactive |
| CC1(C)[C@H](C=C(Cl)Cl)[C@H]1C(=O)OCc1cccc(Oc2ccccc2)c1 | – | inactive |
| CCCO[Si](OCCC)(OCCC)OCCC | – | inactive |
| C[C@]12CC[C@@H]3c4ccc(O)cc4CC[C@H]3[C@@H]1CC[C@@H]2O | – | inactive |
| C=C1CC/C=C(\C)CC[C@@H]2[C@@H]1CC2(C)C | 36.6 µM (active) | – |
| O=C1OC2(c3ccc(O)cc3Oc3cc(O)ccc32)c2ccccc21 | – | inactive |
| CCCCN(CCO)CCO | – | inactive |
| O=C(O)C(F)(F)OC(F)(F)C(F)(F)OC(F)(F)C(F)(F)C(F)(F)C(F)(F)F | – | inactive |
| COC(=O)c1ccc(C(=O)OC)cc1 | – | inactive |
| CCOC(=O)CCCCCCCCC(=O)OCC | – | inactive |
| NC(=O)c1c(Cl)cccc1Cl | – | inactive |
